Source: PubChem BioAssay
Where “and” joins values, the source holds several entries; their conditions need not be identical. Equal entries are not always repeated. Calls of active or inactive are those of the source. Unless noted, no rule for the calls is given here.

Key:
[1] = test system: Wnt5a (protein binding on small-molecule microarray); experiment: small molecules binding Wnt5a protein – biophysical, small-molecule microarray, 635/667 nm fluorescence, primary screen (AID 1142); conditions: 635 nm fluorescence, higher = more signal;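 also: fluorescence read at 667 nm with signal to noise per printed feature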
[2] = ATP-based viability of Huh7 replicon cells – cell-based, CellTiter-Glo luminescence, basal, 48 h, cytotoxicity control for HCV replication inhibitor project, primary screen (AID 1143); conditions: higher = more signal, called active from +8 up or from −8 down;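 also: Huh7 hepatoma cells carrying a hepatitis C replication reporter with no stimulus; test concentration not given here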
[3] = Pseudomonas biofilm growth suppression – PAO1 strain, BacTiter-Glo luminescence, LB-PBS, primary screen (AID 1144); conditions: P. aeruginosa PAO1 biofilm, 12 h, higher = more signal
[4] = basal CRE-LacZ reporter activity in PC12 – cell-based, unstimulated, primary screen (AID 1145); conditions: no forskolin, luminescence, 4.5 h, higher = more signal, called active from +8 up or from −8 down
[5] = forskolin-driven CRE-LacZ activity in PC12 – cell-based, CRE-LacZ reporter, forskolin-stimulated, primary screen (AID 1146); conditions: luminescence, 4.5 h, higher = more signal, called active from +8 up or from −8 down;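 also: PC12 cells with 6xCRE LacZ reporter stimulated by forskolin 10 µM; beta-galactosidase reporter signal reflecting CREB driven transcription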
[6] = molecular target: Streptavidin (Streptomyces avidinii) (UniProt P22629); experiment: compounds binding control protein streptavidin – biophysical, small-molecule microarray, 635/667 nm fluorescence, artefact control for SMM compound annotation, primary screen (AID 1147); conditions: higher = more signal;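 also: signal reflects streptavidin binding to arrayed compounds as a control protein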
[7] = probe aInhba binding on compound microarray – biochemical, small-molecule microarray, 635/667 nm fluorescence, primary screen (AID 1148); conditions: higher = more signal;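 also: score merges 667nm spot fluorescence with signal-to-noise for antibody binding to printed compounds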
Torsin-1A (Homo sapiens) [8] = molecular target: Torsin-1A (Homo sapiens) (UniProt O14656); experiment: TOR1A wild-type binding on microarray – cell lysate, small-molecule microarray, lysate, 635/667 nm, primary screen (AID 1149); conditions: COS7 hTOR1A-WT lysate, 635 nm fluorescence, higher = more signal
Torsin-1A (Homo sapiens) [9] = molecular target: Torsin-1A (Homo sapiens) (UniProt O14656); experiment: torsin A mutant lysate binding on microarrays – cell lysate, small-molecule microarray, COS7 lysate, 635/667 nm fluorescence, primary screen (AID 1150); conditions: COS7 hTOR1A mutant lysate, 635 nm fluorescence, higher = more signal;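 also: score pools 667 nm emission and signal to noise measuring lysate protein binding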
[10] = test system: Sonic hedgehog protein (Shh); experiment: Sonic hedgehog microarray binding compounds – biochemical, small-molecule microarray, 635/667 nm fluorescence, primary screen (AID 1151); conditions: 635 nm fluorescence, higher = more signal;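 also: Shh protein binding to compounds spotted on small-molecule microarray slides; score combines spot fluorescence intensity with signal-to-noise across triplicate slides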

Sequence of Torsin-1A (Homo sapiens) (O14656 whole entry, looked up): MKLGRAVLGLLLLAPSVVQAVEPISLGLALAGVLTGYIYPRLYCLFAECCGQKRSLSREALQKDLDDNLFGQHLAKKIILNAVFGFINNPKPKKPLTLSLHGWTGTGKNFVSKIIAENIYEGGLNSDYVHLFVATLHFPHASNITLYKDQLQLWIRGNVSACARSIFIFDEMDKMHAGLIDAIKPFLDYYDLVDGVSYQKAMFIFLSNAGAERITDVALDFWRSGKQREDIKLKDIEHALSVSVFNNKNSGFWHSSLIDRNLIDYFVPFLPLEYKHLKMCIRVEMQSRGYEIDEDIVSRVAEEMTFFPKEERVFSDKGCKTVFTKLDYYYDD
Sequence of Streptavidin (Streptomyces avidinii) (P22629 whole entry, looked up): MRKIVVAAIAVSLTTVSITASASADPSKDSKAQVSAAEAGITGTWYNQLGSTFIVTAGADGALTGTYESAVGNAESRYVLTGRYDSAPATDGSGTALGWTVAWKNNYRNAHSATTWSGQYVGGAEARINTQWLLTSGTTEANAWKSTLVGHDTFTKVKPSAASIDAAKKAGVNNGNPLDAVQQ

Row | Compound | composite z-score [1] | z-score [2] | z-score [3] | z-score [4] | z-score [5] | composite z-score [6] | composite z-score [7] | composite z-score (Torsin-1A (Homo sapiens) [8]) | composite z-score (Torsin-1A (Homo sapiens) [9]) | composite z-score [10]
1 | C=C[C@@H](OC)[C@H](O)c1ccc(O)c(F)c1 | -0.843 and -0.24 | 0.558 (inactive) and -0.495 (inactive) | -0.776 (inactive) and 0.181 (inactive) | 0.572 (inactive) and 0.427 (inactive) | -0.881 (inactive) and -0.122 (inactive) | -1.35 and -1.17 | -0.314 and -0.154 | -1.65 and -0.846 | -2.28 and -0.978 | -0.644 and 0.0436
2 | CCOC(=O)CCN1C(=O)[C@H]2[C@H]3[C@H](O)[C@H](O)CC(=NNC(=O)OCC)[C@@H]3CC[C@H]2C1=O | 0.201 | 0.0243 (inactive) | -0.129 (inactive) | 0.796 (inactive) | 0.261 (inactive) | -0.283 | -0.0791 | 0.274 | 0.608 | 0.188
3 | CCOC(=O)[C@@H]1CC=C2CC1C(=O)N1CCC[C@@H]1[C@H]2O[Si](C)(C)C(C)(C)C (some centres undefined) | -0.12 and -0.752 | 0.856 (inactive) and -3.46 (inactive) | 0.318 (inactive) and 0.0257 (inactive) | -0.692 (inactive) and -1.5 (inactive) | 1.25 (inactive) and -1.04 (inactive) | -0.759 and -2.05 | 0.027 and -0.319 | -0.408 and -2.35 | -0.0943 and -2.33 | -0.085 and -0.0655
4 | CC(C)N1CC=CC23O[C@@H]4C=CCCOC(=O)C4[C@H]2C(=O)N(C(C)CO)[C@@H]3C1=O (some centres undefined) | 0.797 and -0.143 | -0.909 (inactive) and 0.0354 (inactive) | – | -0.631 (inactive) and -0.753 (inactive) | -0.0522 (inactive) and -0.428 (inactive) | -0.55 and 1.17 | -0.128 and -0.176 | 0.0687 and -0.403 | -0.0439 and 0.0427 | -0.0042 and -0.188
5 | C=CCN(CCCC)C(=O)C1N(CCOCCO)C(=O)C2C(C(=O)O)C3C=CC21O3 (centres undefined) | -0.978 and -0.38 | 0.757 (inactive) and -0.117 (inactive) | 1.42 (inactive) and 1.2 (inactive) | -0.899 (inactive) and -0.497 (inactive) | -0.327 (inactive) and -0.267 (inactive) | -1.6 and -1.56 | -0.128 and -0.353 | -3.18 and -0.099 | -2.51 and 2.04 | -1.52 and -1.51
6 | C[N+](C)(C)CCCCCCNC(=O)[C@@H]1C[C@@H]2C(=O)N[C@@H](CCCC[N+](C)(C)C)C(=O)N2[C@@H]1c1ccc(O)cc1 | 0.107 and -0.0086 | 0.0047 (inactive) and 0.0071 (inactive) | -0.424 (inactive) and -0.439 (inactive) | -0.532 (inactive) and -1.08 (inactive) | -1.2 (inactive) and 0.128 (inactive) | -0.392 and -0.129 | -0.128 and -0.0375 | 0.854 and -0.609 | 0.0983 and -0.498 | 1.61 and 2.12
7 | Cc1ccc(S(=O)(=O)N[C@H]2COC(=O)[C@@H](C)COC(=O)[C@H](C)NC(=O)CC=C[C@H]2C)cc1 | 0.105 | 0.365 (inactive) | -0.16 (inactive) | -0.204 (inactive) | -0.253 (inactive) | -0.192 | -0.128 | -0.233 | -0.11 | 0.837
8 | C[N+](C)(C)CCCCNC(=O)[C@@H]1C[C@@H]2C(=O)N[C@@H](CCCC[N+](C)(C)C)C(=O)N2[C@@H]1c1cccc(OCCO)c1 | 1.07 and 0.542 | -0.219 (inactive) and 0.0262 (inactive) | 0.78 (inactive) and -0.351 (inactive) | -0.264 (inactive) and 0.692 (inactive) | -1.09 (inactive) and -0.277 (inactive) | 0.0255 and -0.695 | -0.05 and -0.0413 | 2.06 and 0.536 | 2.17 and 1.72 | 2.31 and 2.25
9 | C=C[C@H](OC)[C@@H](O)c1ccc(O)c(F)c1 | -0.542 and -1.18 | -0.217 (inactive) and -0.324 (inactive) | -0.263 (inactive) and -1.21 (inactive) | 1.53 (inactive) and 0.353 (inactive) | 1.41 (inactive) and 0.473 (inactive) | -1.42 and -1.09 | -0.409 and -0.32 | -1.55 and -3.36 | -1.77 and -2.26 | -1.28 and -0.249
10 | CON(C)C(=O)c1nnc2c3ccccc3n(S(=O)(=O)c3ccc(C)cc3)c2n1 | 0.26 and 0.335 | 0.24 (inactive) and 0.0218 (inactive) | 1.36 (inactive) and 0.0837 (inactive) | 1.37 (inactive) and 1.28 (inactive) | -0.0387 (inactive) and -0.484 (inactive) | 1.31 and 1.67 | 0.0543 and -0.0018 | 0.201 and 1.19 | 0.492 and 1.11 | 0.642 and 1.22
